Sampled rows, rich in hits. Any-hit rate of the full collection: about 2.3%.
Mcl1 Noxa PPI = Mcl-1/Noxa binding inhibitors, primary screen, biochemical, TR-FRET, 1536-well. AID 1022, 2008. TR-FRET Mcl-1/Noxa peptide binding, 2 h. inhibition, % at 21.7 µM. hit rate 1.5% among 220,000;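 active = compounds that cut the protein-peptide binding signal by more than 50% relative to plate controls in a single-dose test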;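 also: His-tagged Mcl-1 with rhodamine Noxa BH3 peptide and terbium anti-His antibody; 0% = Mcl-1 plus Noxa peptide wells and 100% = peptide-only wells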
Bim-Mcl-1 = inhibitors of Bim peptide binding to Mcl-1, primary screen, biochemical, bead-based flow cytometry, multiplex; Induced myeloid leukemia cell differentiation protein Mcl-1 (Homo sapiens), Q07820; Bim peptide-Mcl-1 binding; inhibition, % at 10 µM; hit rate 0.1% among 190,000; in the data active = inhibition above about 40%;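 also: 0% = no compound tracer wells and 100% = peptide blocker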
MCL1-BIM inh = inhibitors of MCL1 binding to BIM-BH3, primary screen, biochemical, fluorescence polarization. GST-MCL1 / FITC-Bim-BH3 fluorescence polarization. inhibition, % at 10.9 µM. hit rate 0.68% among 320,000;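 active = inhibition above the mean inhibition of all tested compounds plus 3 SD, set per campaign, cut at about 40% in these data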;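 also: 0% = DMSO wells and 100% = unlabeled Bim-BH3 peptide control; higher means more loss of mP so more displacement of Bim peptide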
Mcl1-Bid inh = Mcl-1/Bid binding inhibitors, primary screen, biochemical, TR-FRET, 1536-well. hit rate 0.97% among 220,000. AID 1021, 2008. Induced myeloid leukemia cell differentiation protein Mcl-1 (Homo sapiens), Q07820. TR-FRET Mcl-1/Bid-Dy647 peptide binding. inhibition, % at 21.7 µM;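 active = compounds that cut the binding signal by more than half at the single screening dose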;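 also: His-tagged Mcl-1 with europium anti-His antibody binding Bid BH3 peptide; 0% = Mcl-1 plus peptide wells and 100% = peptide-only wells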
GLD-1 RNA inh = GLD-1/TGE RNA complex disruptors, primary screen, biochemical, fluorescence polarization; purified GLD-1 + fluorescein TGE RNA; inhibition, % at 5.96 µM; hit rate 0.44% among 320,000;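 active = percent inhibition above a per-plate cutoff, the plate mean of test compounds plus 3 SD, cut at about 30% in these data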;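 also: 0% = DMSO wells with GLD-1 and probe and 100% = wells lacking GLD-1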
Target sequence (Q17339 whole entry, looked up): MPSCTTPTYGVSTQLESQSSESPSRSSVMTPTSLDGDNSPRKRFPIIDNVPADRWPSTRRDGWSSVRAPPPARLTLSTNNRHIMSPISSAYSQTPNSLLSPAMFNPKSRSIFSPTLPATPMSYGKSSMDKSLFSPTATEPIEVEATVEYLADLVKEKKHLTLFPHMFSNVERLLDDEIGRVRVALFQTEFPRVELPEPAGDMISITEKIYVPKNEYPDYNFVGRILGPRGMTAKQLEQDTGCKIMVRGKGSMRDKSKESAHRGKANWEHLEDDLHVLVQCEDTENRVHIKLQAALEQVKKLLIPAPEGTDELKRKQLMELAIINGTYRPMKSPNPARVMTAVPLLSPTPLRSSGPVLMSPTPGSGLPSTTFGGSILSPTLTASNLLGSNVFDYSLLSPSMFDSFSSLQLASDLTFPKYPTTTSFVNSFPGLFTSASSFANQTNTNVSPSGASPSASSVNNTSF
Bcl-xL primary = inhibitors of human Bcl-xL, primary screen, biochemical, fluorescence polarization, HTS; AID 2129, 2009; hit rate 0.7% among 320,000; Bcl-2-like protein 1 (Homo sapiens), Q07817; GST-Bcl-xL / FITC-Bim BH3 peptide fluorescence polarization; inhibition, % at 10.9 µM;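 active = inhibition above the mean of all tested compounds plus 3 SD, cutoff set per campaign, cut at about 30% in these data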;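 also: 0% = DMSO wells and 100% = unlabeled Bim-BH3 peptide competitor; inhibitors lower millipolarization by displacing the labeled peptide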
Target sequence (Q07817 whole entry, looked up): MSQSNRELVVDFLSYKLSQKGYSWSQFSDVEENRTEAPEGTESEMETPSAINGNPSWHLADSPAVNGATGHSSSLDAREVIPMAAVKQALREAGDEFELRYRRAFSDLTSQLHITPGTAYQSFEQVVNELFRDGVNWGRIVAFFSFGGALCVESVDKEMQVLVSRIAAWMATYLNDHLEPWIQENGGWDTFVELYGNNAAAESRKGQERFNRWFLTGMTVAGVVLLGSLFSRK
BCLXL inh confirm = Bcl-xL inhibitors blocking Bim BH3 binding, confirmation, counter-screen for MCL1 inhibitor project, biochemical, fluorescence polarization; shares compounds with MCL1-BIM inh; GST-Bcl-xL / FITC-Bim BH3 peptide FP binding; inhibition, % at 10.9 µM; hit rate 54% among 1,700;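 active = inhibition above a cutoff equal to the mean inhibition of all tested compounds plus 3 SD, cut at about 30% in these data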;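 also: 0% = DMSO wells and 100% = unlabeled Bim BH3 control peptide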
MCL1 inh confirm = inhibitors of MCL1 binding to BIM-BH3, confirmation, biochemical, fluorescence polarization, triplicate. shares compounds with MCL1-BIM inh. GST-MCL1 / FITC-Bim-BH3 fluorescence polarization. inhibition, % at 10.9 µM. hit rate 61% among 1,700. AID 2168, 2009;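 active = inhibition above the average of all tested compounds plus 3 SD, cut at about 40% in these data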;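 also: 0% = DMSO wells and 100% = unlabeled Bim-BH3 control peptide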
An asterisk follows results filed as active; x = no result shown; + = active, no number.

SMILES | Mcl1 Noxa PPI | Bim-Mcl-1 | MCL1-BIM inh | Mcl1-Bid inh | GLD-1 RNA inh | Bcl-xL primary | BCLXL inh confirm | MCL1 inh confirm
CCOCCCN(C(=O)Cn1nnc(-c2ccc(C)o2)n1)C(C(=O)NCC1CCCO1)c1ccc(F)cc1 (stereo not given) | 0 | x | -1 | -26 | 10 | 0 | x | x
O=C(Nc1nc2ccccc2s1)c1cccc(S(=O)(=O)N2CCc3ccccc32)c1 | -24 | x | -2 | -5 | -12 | -5 | x | x
CN=c1scc(C)n1/N=C/c1ccc(O)c(O)c1O | 91* | 8 | 58* | -84 | 18 | 22 | 79* | 121*
Cc1cccc2nc3ccccc3cc12 | x | x | 5 | x | 5 | 12 | x | x
CCn1c(SCC(=O)N/N=C/C=C\c2ccco2)nc2ccccc21 | 18 | -3 | 48* | -42 | -2 | 15 | 17 | 34
CCN(CC)c1ccc2c(-c3ccc(S(=O)(=O)O)cc3S(=O)(=O)[O-])c3ccc(=[N+](CC)CC)cc-3oc2c1 | x | x | + | x | 155* | + | + | +
COc1cc(NC(=S)N2CCN(CCO)CC2)cc(OC)c1 | x | x | 82* | x | 4 | 73* | 18 | 30
O=[N+]([O-])c1ccccc1/C=C/C=N/n1c(-c2ccccc2F)n[nH]c1=S | 21 | x | -14 | -155 | -2 | -28 | x | x
Oc1cc(Nc2cccnc2)cc2cccnc12 | x | x | x | x | 4 | x | x | x
CC(C)(C)c1ccc(C2=CC(c3ccccc3F)n3ncnc3N2)cc1 (stereo not given) | x | x | 6 | x | 10 | 6 | x | x
COc1ccc2c(c1)c1nc3ccccc3nc1n2CC(=O)OC(C)C | 7 | 0 | 59* | 17 | 8 | 60* | 106* | 140*
CCCCn1nc(C(=O)Nc2cc(S(=O)(=O)N(C)C)ccc2C)c2ccccc2c1=O | 3 | x | 3 | -28 | 1 | 2 | x | x
CCN1C(=O)N(c2cccc3ccccc23)C(C)=CC1(C)C | 18 | -2 | 1 | -35 | -7 | -2 | x | x
Fc1cccc(CSc2ccc(-c3ccco3)nn2)c1 | 7 | -8 | 19 | 0 | 7 | 12 | x | x
Cc1ccc(-n2c(C)cc(-c3csc(N)n3)c2C)cc1 | 29 | -6 | 9 | -27 | 4 | 11 | x | x
Nc1c(C(=O)N/N=C/c2cccnc2)oc2nc(-c3ccco3)cc(-c3ccco3)c12 | 48 | x | 61* | -18 | 29 | 68* | 7 | -2
C=C(C)c1cccc(C(C)(C)NC(=O)Nc2ccc(OC)nc2)c1 | x | x | 91* | x | 83* | 82* | 57* | 73*
COC(=O)C1=C(C)NC(=O)/C1=C\N(C)C | 13 | 0 | 105* | -44 | 68* | 91* | 8 | 8
CC(C)(C)c1ccc(Cn2c(=O)cnc3ccccc32)cc1 | x | x | 4 | x | 5 | -2 | x | x
COc1ccc(NC(=O)c2cccc(-c3ccc(O)cc3)c2)cn1 | x | x | 179* | x | 135* | 144* | 107* | 133*
COc1ccc(C2CC3(O)NC(=O)C(C#N)(C3C)C2(C#N)C#N)cc1 (stereo not given) | -3 | x | -4 | -5 | -3 | 3 | x | x
COc1ccc(/C=C2\CCCc3c2nc2ccccc2c3C(=O)O)cc1OC | 30 | x | 159* | -25 | 120* | 145* | 170* | 191*
c1ccc(Nc2ccccc2Nc2ccccn2)nc1 | 9 | -3 | 98* | 3 | 141* | 98* | 18 | 29
COC(=O)c1nn(-c2ccc(Oc3ccccc3)cc2)c(=O)cc1O | 13 | 0 | 3 | 10 | 0 | 3 | x | x
CCn1cc(C(=O)NN)c(=O)c2cc(F)c(N3CCOCC3)cc21 | x | x | 41* | x | -7 | 7 | 15 | 29
SMILES | Mcl1 Noxa PPI | Bim-Mcl-1 | MCL1-BIM inh | Mcl1-Bid inh | GLD-1 RNA inh | Bcl-xL primary | BCLXL inh confirm | MCL1 inh confirm
CCOC(=O)C1C(c2ccc(O)c(OC)c2)NC(=O)NC1(O)C(F)(F)F (stereo not given) | x | x | 1 | x | 9 | 0 | x | x
C=CCNC(=O)C(C#N)c1nc2ccccc2nc1N1CCCCCC1 (stereo not given) | 14 | 3 | 71* | -71 | 57* | 74* | 32* | 32
COc1cc(O)c(C(C)=O)c(CC(=O)O)c1 | 15 | x | 41* | -109 | 13 | 13 | 20 | 34
CC(C)(C)c1ccc(OCCNC(=O)Cc2ccc(F)cc2)cc1 | -1 | 0 | 1 | -15 | 6 | 2 | x | x
Clc1nc(-c2cccnc2)nc2scc(-c3ccccc3)c12 | -5 | -4 | 2 | 5 | 2 | 8 | x | x
COc1cccc(NS(=O)(=O)c2ccc3c(c2)C2C=CCC2C(c2ccc(C(=O)O)cc2)N3)c1 (stereo not given) | 97* | 6 | 58* | 14 | 15 | 26 | 29 | 46*
O=C(Cc1ccc(Br)cc1)NC1CCCCC1 | 12 | -1 | 6 | -27 | -2 | 6 | x | x
O=C(CCCN1C(=O)/C(=C\c2ccco2)SC1=S)Nc1ccc(O)cc1C(=O)O | x | x | 71* | x | 0 | 39* | 51* | 77*
CCOC(=O)COn1c(=O)c(-c2ccc(OC)c(OC)c2)[n+]([O-])c2ccccc21 | 35 | -8 | 72* | 1 | 5 | 14 | 18 | 13
O=C(O)C1Nc2ccc(Br)cc2C2C=CCC12 (stereo not given) | x | x | 101* | x | 7 | 79* | 67* | 107*
Cc1ccc(NC(=O)C(=O)Nc2ccc(C)cn2)nc1 | -5 | -2 | -3 | -22 | -2 | 7 | x | x
COc1ccc(-n2cc([N+](=O)[O-])c(=O)c3ccc(Cl)cc32)cc1 | x | x | -1 | x | 3 | 7 | x | x

Assay outcomes (PubChem)
